Experimental data as given in PubChem BioAssay AID651567 (National Center for Advancing Translational Sciences (NCATS), 2012).
Screen size: about 1,200 compounds; about 10 (0.8%) were called active. About 4% were inconclusive and are not listed. The sample as a whole holds a higher share of actives than the screen did. A number with no mark means an inactive call. The call rests on the fitted dose curve; in most records, active means well fitted inhibition curve with a large enough effect; inconclusive means small, poorly fitted or top-dose-only effect; inactive means no such curve, though single readings can be large or run the other way.

test: qHTS Assay to Find Inhibitors of Chronic Active B-Cell Receptor Signaling: Hit Validation in OCI-Ly3 Assay; conditions: OCI-Ly3 IkB-luciferase reporter, Chroma-Glo luminescence, 4 h; series mostly up to 46.1 µM; activity change, negative = inhibition: at the top concentration
Excerpt: Diffuse large B-cell lymphoma (DLBCL) is the most common category of non-Hodgkin lymphoma, with ~20,000 new cases per year in the United States. DLBCL should be regarded as a collection of different neoplasms. Microarray gene expression analysis has defined two principal types of DLBCL, named for their similarity to normal B cell stages or activation states: a germinal center B-cell (GCB) type, and an activated B-cell (ABC) type. In ABC-DLBCL, a constitutive high-level activity of the NF-kappaB family of transcription factors has been observed (1) and NF-kappaB target genes are more highly expressed in ABC primary tumors than in GCB tumors. Functional studies have shown a constitutive high-level activity of the IkappaB (inhibitor of kappa-B) kinase (IKK) complex. […] Further analysis of DLBCL primary tumors for NF-kappaB target gene expression imply that although CARD11 is required for constitutive IKK activity in all ABC-DLBCL lines, mutations in CARD11 may be the root cause of IKK activation only in lines or tumors with such mutations. In other words, CARD11 mutations may explain NF-kappaB activation in only 10% of ABC-DLBCL cases. […] This process has been termed 'chronic active BCR signaling' (CABS). The goal of this screen is to find small-molecule inhibitors of the CABS pathway found in ABC-DLBCL lines using a cell-based assay that measures IkappaBalpa stability, which has already been extensively validated in the OCI-Ly3 line (PubChem AID:445; REF: 4). […] Hits from the primary screen were tested in this selectivity secondary assay. NIH Molecular Libraries Probe Production Network [MLPCN] NIH Chemical Genomics Center [NCGC] MLPCN Grant: R03 DA031086 PI Name: Dr. R. Eric Davis
Cells were seeded in 1536-well plates at 5000 cells/3ul in IMDM medium containing 0.5% FBS, w/o phenol red, L-glutamine, 25 mM HEPES, 3 mg/ml sodium bicarbonate. After centrifugation for 1 min. at 1000 rpm, 23 nl of compounds or DMSO were delivered to each well using a pin tool. Then 1ul 80ng/ml doxycycline was dispensed into white solid 1536-well plates and the plates were incubated at 37C/5% C02 in a cell incubator for 4 hrs. Then 4 ul Chroma-Glo luminescent substrate mix (Promega) was added to each well. The plate was incubated at R.T. for 10-15 min. The plates were measured on a ViewLux plate reader for green luminescence (540/20 nm filter) and red luminescence (618/8 nm filter). The green and red luminescent signals were corrected for red and green luminescence filter overlap using previously determined filter calibration constants (determined using the procedure outlined in the Promega Technical Manual). The %Activity was determined from the ratio of corrected green/red luminescent values. Green luminescent and ratio %Activity was determined by normalizing to the difference in signal between basal cells (0% Activity) and cells incubated with 10 uM of the proteasome inhibitor MG-132 (100% Activity). Red luminescent %Activity was normalized to the difference between red luminesence in basal cells (0%Activity) and zero luminescence (-100% Activity). Concentration-response curves were fitted to the signals arising from the green luminescence (I-kappa-B-alpha-luciferase fusion; IkB-luc) and the red luminescence (unfused luciferase; luc) as well as the calculated ratio. The concentration-effect curves were then classified based on curve quality (r2), response magnitude and degree of measured activity. Compounds were then categorized based on their concentration-response curves for all three datasets (Ikb-luc, luc and ratio).
On the % scale 0 is the no-effect control and ±100 the full control effect; potency means the concentration at half of the fitted maximal effect.

| Structure (SMILES) | activity change, negative = inhibition | Potency |
| --- | --- | --- |
| O=C(/C=C/c1ccccc1)c1ccc(NC2=NCCCS2)cc1 | -4.98% |  |
| CCN(CC)c1ccc2c(C)c(CO)c(=O)oc2c1 | -0.0824% |  |
| Cc1cccc(OCCN2C(=O)C(=O)c3cc(C)ccc32)c1 | -1.66% |  |
| CCOc1c(OC)cccc1C1CC(=O)Nc2cc(OC)c(OC)cc21 (stereo not given) | -0.312% |  |
| COc1ccccc1NC(=O)Cn1nnc(C(=O)NCc2cccs2)c1N | -0.743% |  |
| COC(=O)c1ccc(C)c(NS(=O)(=O)c2ccc3c(c2)OCCO3)c1 | -3.3% |  |
| NC(=S)N=Nc1c(O)n(CCCl)c2ccccc12 | -0.383% |  |
| COc1cc(OC)cc(C(=O)NCC(=O)N2CC=C(c3ccccc3)CC2)c1 | -2.46% |  |
| COc1cc2c(c(OC)c1OC)-c1ccc(OC)c(=O)cc1[C@@H](N(C)CC#CCO)CC2 | -1.53% |  |
| COc1ccc(OC)c(-c2cc(C(=O)Nc3c(C)nn(Cc4ccccc4)c3C)no2)c1 | -2.57% |  |
| O=C(/C=C/c1cccc(Cl)c1)c1nc2ccccc2[nH]1 | 0.678% |  |
| CC(=O)Nc1cc(N=Cc2ccc(O)cc2O)c(Cl)cc1Cl |  | 14.6 µM (active) |
| COc1cc(/C=C/c2ccc3cccc(O)c3n2)cc(OC)c1OC | 122% |  |
| C/C(Cl)=C\Cn1c(O)c(N=NC(N)=S)c2cc(Br)ccc21 | 64.8% |  |
| O=C(O)CCCN1C(=O)/C(=C\c2ccccc2OCc2ccccc2)SC1=S | -3.44% |  |
| OC[C@H]1O[C@@H](n2cnc3c(NC4CCCC4)nc(Cl)nc32)[C@H](O)[C@@H]1O | -0.38% |  |
| CCCc1oc2ccc(NS(=O)(=O)c3ccc(OC)cc3)cc2c1C(=O)OCC | -4.35% |  |
| CCOC(=O)c1c(C)oc2c1cc(NS(=O)(=O)c1ccc(C(=O)O)cc1)c1ccccc12 | -5.36% |  |
| Cc1cc(C)c(C#N)c(SCc2c(F)cccc2[N+](=O)[O-])n1 | -2.3% |  |
| Cc1noc(C)c1COc1ccc(CC(=O)NCc2ccccc2)cc1 | -1.46% |  |
| COc1cc(S(=O)(=O)N2CCCCC2)ccc1NC(=O)/C=C/c1ccccc1 | -1.13% |  |
| O=C(Nc1ccc(N2CCN(C(=O)c3ccc(Cl)cc3)CC2)cc1)c1ccc([N+](=O)[O-])o1 |  | 16.4 µM (active) |

| Structure (SMILES) | activity change, negative = inhibition | Potency |
| --- | --- | --- |
| Fc1ccc(/C=N/NC2=Nc3cccc4cccc2c34)cc1 | -1.29% |  |
| Cc1nn(-c2ccccc2)c(C)c1/C=N/NC(=O)c1cc(-c2cccs2)[nH]n1 |  | 18.4 µM (active) |
| Cc1onc(-c2ccccc2)c1-c1nc2cc(Cl)ccc2c(=O)o1 | -14.1% |  |
| COc1ccc(COC(=O)C2=C(C)NC(=O)NC2c2cc(Br)c(O)c(OC)c2)cc1 (stereo not given) | 0.378% |  |
| Nc1ncnc2c1ncn2C1OC(C(=O)NC2CC2)C(O)C1O (stereo not given) | -1.22% |  |
| COc1ccc(-c2noc(CSc3nc(N)c(-c4ccccc4)c(=O)[nH]3)n2)cc1 | -0.936% |  |
| COC(=O)C1C(O)=C(C=Nc2cccc3ccccc23)C(=O)CC1(C)C (stereo not given) | -0.573% |  |
| COc1ccc2[nH]c3c(c2c1)CCN1C(=O)C(CC(=O)NCC24CC5CC(CC(C5)C2)C4)C[C@H](C(=O)N2CCCCC2)[C@@]31C (stereo not given in full) | -2.31% |  |
| Cc1noc(C)c1CSc1nc2[nH]ncc2c(=O)n1-c1ccccc1 | -5.84% |  |
| CSc1nc(SCC(=O)NCc2ccco2)c2c3c(sc2n1)COC(C)(C)C3 | -2.6% |  |
| O=C(CNC(=O)c1ccco1)N=Nc1c(O)n(CCc2ccccc2)c2ccccc12 | -1.99% |  |
| CCCCC[C@H](O)/C=C/[C@@H]1[C@@H](CCCCCCC(=O)O)[C@@H](O)C[C@H]1O | -1.13% |  |
| CNC(=O)c1cccc(NC(=O)C(C)c2ccc3cc(OC)ccc3c2)c1 (stereo not given) | -3.81% |  |
| NNC(=O)c1[nH]c2ccccc2c1-c1ccccc1 | -4.38% |  |
| COc1cc2c(cc1OC)-c1cc(NC3CCCCC3)nc(=O)n1CC2 | -0.939% |  |
| COc1ccc(/C=N/Nc2nccnc2Cl)c(OC)c1 | -14.9% |  |
| C=C1C(O)[C@@H]2O[C@]3(CC[C@H](/C=C/C(C)[C@@H]4CC(C)=CC5(O[C@H](C[C@@](C)(O)CO)CCC5O)O4)O3)CC[C@H]2O[C@@H]1C(O)CC(C)[C@H]1OC2(CCCCO2)CCC1C (stereo not given in full) | -6.02% |  |
| O=C1N/C(=C/c2ccc(N3CCOCC3)o2)C(=O)N1c1cccc(Cl)c1 | -6% |  |
| Cc1ccc(-c2cc(C(=O)N/N=C/c3c(C)nn(-c4ccccc4)c3C)[nH]n2)cc1 | -14.7% |  |
| Cc1ccc(OC/C(=N\O)C(C)(C)C)c([N+](=O)[O-])c1 | -0.43% |  |
| COc1ccc(Nc2nc(N)nc(CCl)n2)cc1 | 0.223% |  |
| CC(/C=N/NC(=O)c1cc(-c2ccc(Cl)cc2)nc2ccccc12)=C\c1ccco1 | -1.82% |  |

| Structure (SMILES) | activity change, negative = inhibition | Potency |
| --- | --- | --- |
| CC1=CC(C)(C)N2C(=O)C(=O)c3cc(OC(=O)c4ccco4)cc1c32 | -12.4% |  |
| C=CCn1c(SCC(=O)NCCO)nc2sc(C)c(C)c2c1=O | -0.853% |  |
| COCCN(Cc1cc2cc(C)cc(C)c2nc1Cl)C(=O)Nc1ccccc1 | -1.1% |  |
| CN(C)c1ccc(-c2nn3c(-c4ccccc4Cl)nnc3s2)cc1 | -2.19% |  |
| S=c1nc2ccccc2c2nc(-c3ccccc3)[nH]n12 | 18.3% |  |
| COc1ccc(/C=C/C(=O)Nc2ccc(-n3nncc3-c3ccc(OC)c(OC)c3)cc2)cc1OC | -1.06% |  |
| C#CCOc1ccc(C2C3=C(COC3=O)Nc3cc4c(cc32)OCO4)cc1OC (stereo not given) | -3.1% |  |
| COc1cccc(CSc2nc3ccccc3cc2C=O)c1 | -1.56% |  |
| COc1ccc(C)cc1Nc1cc(C)nc2ncnn12 | -1.77% |  |
| CCOc1ccc(C(=O)c2cc([N+](=O)[O-])ccc2N2CCOCC2)cc1 | -3.09% |  |
| CCCCC[C@H](O)/C=C/C1=C(CCCCCCC(=O)O)C(=O)CC1 | -0.832% |  |
| COC(=O)c1cc(C(=O)N2CCN(c3cccc(Cl)c3)CC2)cc([N+](=O)[O-])c1 | -3.03% |  |
| COC(=O)C1C(O)=C(C=Nc2ccccc2)C(=O)CC1(C)C (stereo not given) | 0.611% |  |
| O=C(/C=C/c1ccc(O)cc1)c1ccc(O)cc1O |  | 16.4 µM (active) |
| COc1ccc(-c2c(C)nn3c(N)c(C#N)cnc23)cc1OC | 0.123% |  |
| CCOC(=O)COc1cccc2c(=O)n(CC(=O)NCc3ccc(F)cc3)ccc12 | -1.96% |  |
| CCOC(=O)c1ccc(NC(=O)Nc2ccon2)cc1 | -4.1% |  |
| CCN(CC)c1ccc(-c2nn3c(-c4ccccc4OC)nnc3s2)cc1 | -2.37% |  |
| O=C(Nc1ccc([N+](=O)[O-])cc1)Nc1ccon1 | -2.62% |  |
| COCCn1nnnc1C(C(C)C)N(Cc1ccccc1)Cc1cc2cc(OC)ccc2[nH]c1=O (stereo not given) | -1.07% |  |
| Cc1ccc2nc(NC(=O)c3ccccn3)sc2c1 | 14.4% |  |
